Screening results (PubChem)
FLuc inh-1 = inhibitors of firefly (Photinus pyralis) luciferase; P08659; purified P. pyralis luciferase, luminescence, biochemical; Potency, µM (top dose mostly 115 µM), actives largely listed as inhibitors; hit rate 2.5% among 76,000; AID 1347043; note: % is set by controls: 0 for no effect and ±100 for the full control effect; nearly all actives have a fitted effect of over 65% in size
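Cell-free enzyme assay, 10nM P. pyralis luciferase, luciferin and ATP each at 10uM. Inhibition profiled over a 6-point titration, read as luminescence.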
HEK cytotox = kills HEK 293 cells. HEK 293 viability, ATP luminescence (CellTiter-Glo), 48-72 h. Potency, µM (top dose mostly 115 µM), inactives show top-dose activity change, negative = cytotoxicity, actives largely listed as inhibitors. hit rate 6.6% among 94,000; note: % is set by controls: 0 for no effect and ±100 for the full control effect; nearly all actives have a fitted effect of over 60% in size
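qHTS cytotoxicity; HEK 293, 250 cells/well; compound pinned; 48 or 72 hr, 37 degree Celsius, 5% CO2, 95% humidity; CellTiter-Glo, 10 min RT; luminescence (ATP).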
hNpr1 antagonist = antagonists of human natriuretic peptide receptor Npr1; P16066; HEK293 hNpr1 GloSensor cGMP, ANP-stimulated luminescence; Potency, µM (top dose mostly 46.3 µM), without a hit: at the highest dose activity change, negative = inhibition, hits mostly inhibitors; hit rate 1.6% among 76,000; calls by dose curve; note: % is set by controls: 0 for no effect and ±100 for the full control effect; nearly all actives have a fitted effect of over 60% in size
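HEK293 cells stably expressing human Npr1 and cGMP GloSensor pGS-40F, loaded 2 h with 2% GloSensor reagent, given compound 30 min at room temperature. Luminescence read before and 20 min after 0.1 nM hNppA.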
NIH3T3 tox = NIH 3T3 cell cytotoxicity | NIH 3T3 viability, CellTiter-Glo ATP luminescence, 48-72 h | hit rate 4.3% among 94,000 | AID 1345082 | Potency, µM (highest dose often 96.7 µM), for the others: at the top dose activity change, negative = cytotoxicity, usual class: inhibitors; note: % is set by controls: 0 for no effect and ±100 for the full control effect; nearly all actives have a fitted effect of over 55% in size
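First NIH 3T3 cells are plated at 400 cells/well; next compound is pinned in; then plates incubate 48 or 72 hr at 37 °C; finally CellTiter-Glo is added and luminescence read after 10 min.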
GPT2 inhibitor = GPT2 alanine aminotransferase inhibition; Q8TD30; Recombinant GPT2, coupled pyruvate oxidase/HRP Amplex Red fluorescence; Potency, µM (doses to about 57.7 µM), for the others: top-dose activity change, negative = inhibition, hits mostly inhibitors; hit rate 0.25% among 100,000; note: % is set by controls: 0 for no effect and ±100 for the full control effect; nearly all actives have a fitted effect of over 60% in size
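Fluorescence of coupled pyruvate oxidase/HRP/Amplex Red system (50uM Amplex, 30 min, dark) reports pyruvate formed by GPT2. Enzyme reaction: 10ng/uL GPT2, 2mM L-alanine, 250uM a-KG, 30 min room temperature, pH 7.5; 50uM AOA control.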
FLuc SDR -ATP = firefly luciferase binding stabilization, ATP absent | shares compounds with FLuc inh-1 | Purified FLuc-C-HiBiT, Nano-Glo HiBiT luminescence, no ATP | Potency, µM (series often up to 32.7 µM), without a hit: at the highest dose activation (signal gain), actives largely listed as activators | hit rate 7.8% among 1,300; note: nearly all actives have a fitted effect of over 55% in size
FLuc SDR ATP = firefly luciferase binding stabilization, ATP added; shares compounds with FLuc inh-1; hit rate 8.7% among 1,300; purified FLuc-C-HiBiT + ATP, HiBiT complementation luminescence; Potency, µM (series often up to 32.7 µM), for the others: at the top dose activation (gain of signal), usual class: activators;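 note: signal reports ligand binding via conformational change of the enzyme rather than luciferase catalysis; % of control where 0% means no effect; nearly all actives have a fitted effect of over 55% in size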
FLuc inh-2 = inhibitors of firefly luciferase enzymatic activity; shares compounds with FLuc inh-1; purified FLuc-C-HiBiT enzyme, luciferin luminescence; Potency, µM (titrated, usually from 32.7 µM), without a hit: at the highest dose activity change, negative = inhibition, most hits filed as inhibitors; hit rate 42% among 1,300; note: % is set by controls: 0 for no effect and ±100 for the full control effect; nearly all actives have a fitted effect of over 70% in size
* hit, by the source's call; i = inactive; ? = inconclusive; · = no result shown; [ ] = dose if it differs, or a comment. Most compounds without a hit are left out; they make up all but 10% or so of the library. Unless noted, calls come from the whole dose curve; as a rule, active = well fitted curve in the direction sought with a large enough effect; inconclusive = small, poorly fitted or top-dose-only effect, or another doubt; inactive = no such curve, though single readings can be large; an effect the other way counts as inactive or inconclusive. Potency is the fitted concentration of half-maximal effect.

SMILES | FLuc inh-1 | HEK cytotox | hNpr1 antagonist | NIH3T3 tox | GPT2 inhibitor | FLuc SDR -ATP | FLuc SDR ATP | FLuc inh-2
COc1ccc(NC(=O)N2CCCC(CN3CCOCC3)CC2)cc1 (stereo unspecified) | · | 3.4% | · | -9.7% | 0.1% | · | · | ·
CCOc1ccccc1CN1CCC2(CCN(C(=O)OC)CC2)Oc2ccccc21 | i | ? | 0.0% | ? | i | · | · | ·
C=CCN1CCN(C(=O)CCC[C@H]2NC[C@@H]3C[C@H]2CN(Cc2ccccc2)C3)CC1 | i | -7.9% | 0.0% | i | 3.1% | · | · | ·
COc1cc(OC)c(NC(=O)Cn2c(SCc3ccccc3F)nc3cccnc32)cc1Cl | · | · | · | · | · | 18.4% | 12.4% | -8.2%
Cc1c(-c2ccccc2F)[nH]c2ccc(CNC(=O)CCc3cc(=O)[nH]o3)cc12 | 2.82µM* | -4.2% | -14.9% | ? | 3.9% | 26.8% | 17.5% | 9.89µM*
CNC(=O)c1cc(C2CC2)nc2c1c(C1CCCN1C(=O)c1ccc(Cl)cc1)nn2C (stereo unspecified) | · | 2.5% | · | -22.3% | · | · | · | ·
Cc1ccc(-c2nc(C(=O)N3CCN(c4ccccc4)CC3)no2)cc1 | 12.6µM* | ? | -1.6% | ? | i | 26.3% | 13.0% | ?
Cc1cccc(NC(=O)c2cc(-c3ccc4c(c3)OCCO4)on2)c1 | · | · | · | · | · | 4.95µM* | ? | 0.442µM*
CN1Cc2ccc(NCc3ccccc3)nc2C(C)(C(=O)NCc2ccc3c(c2)OCO3)C1 (stereo unspecified) | i | ? | -28.4% | ? | -8.9% | · | · | ·
O=C(c1ccccc1F)N1CCC2(CC1)CCN(Cc1cccs1)c1ccccc1O2 | i | ? | -1.8% | ? | -7.5% | · | · | ·
Cc1ccc2nc(-c3ccc(NC(=O)COc4ccccc4C(C)(C)C)cc3)sc2c1 | · | · | · | · | · | 19.1% | 11.7% | ?
COc1cc(OC)cc(C(=O)Nc2cc(-c3nc4ccccc4s3)ccc2OC)c1 | · | · | · | · | · | 13.4% | 8.1% | -13.2%
COc1ccc(-c2nc(C)c(CCNC(=O)c3cccs3)s2)cc1 | · | · | · | · | · | 24.3% | 17.0% | ?
Cc1cccc(C(=O)N2CC(CNC(=O)N3CCCC3)C3(CCOCC3)C2)c1 (stereo unspecified) | · | 1.2% | · | i | i | · | · | ·
Cc1cccc(NC(=O)Nc2ccc(F)cc2)n1 | · | · | · | · | · | 18.4% | 12.8% | ?
COc1ccc(-c2ccc3ncc(Nc4ccc(C(N)=O)cc4)n3n2)cn1 | i | ? | -1.8%[70.6 µM] | ? | ? | · | · | ·
COc1cccc(-n2cnc3c(N/N=C/c4ccncc4)ncnc32)c1 | · | · | · | · | · | 24.4% | 13.6% | ?
O=C(CNC(=O)c1ccc(-c2cnc3ccccc3c2)cc1)NCC(F)(F)F | · | -29.8% | · | -16.9% | · | · | · | ·
COc1ccc(-c2nc3ccc(NS(C)(=O)=O)cc3o2)cc1 | · | · | · | · | · | 18.8% | 14.7% | ?
Oc1cc(-c2nc3ccccc3s2)cc2c1OCCN(Cc1cccn1-c1ncccn1)C2 | · | · | · | · | · | 10.0% | 7.5% | -12.7%
O=C(Cn1cnnn1)NCc1ccc(-c2cnc3c(Oc4ccccc4)nccn23)cc1 | i | ? | -16.7%[70.6 µM] | -21.8%[138 µM] | -0.7%[88.5 µM] | · | · | ·
O=C(Nc1cnc(-c2ccccc2)nc1)C1CCCC1 | 1µM* | ? | 10µM* | -22.0% | i | ? | ? | 2.48µM*
CN1CCCC2(C1)CN(C)c1ccc(C(=O)Nc3ccccc3)cc12 (stereo unspecified) | i | ? | -0.1%[70.6 µM] | ? | -7.6%[88.5 µM] | · | · | ·
O=C(Nc1ccc(C2(C(=O)NCC3CC3)CCCCC2)cc1)C1CC1 | i | -7.5% | 4.1% | -4.5% | 4.6% | · | · | ·
Cc1ccc2nc(-c3ccc(NC(=O)COc4ccccc4)cc3)sc2c1 | · | · | · | · | · | 26.4% | 19.2% | 6.24µM*
SMILES | FLuc inh-1 | HEK cytotox | hNpr1 antagonist | NIH3T3 tox | GPT2 inhibitor | FLuc SDR -ATP | FLuc SDR ATP | FLuc inh-2
CNC(=O)[C@H]1CN(C(=O)Cc2cccs2)[C@]2(C)C(=O)N(CCOC)c3ccccc3[C@H]12 | · | ? | · | ? | i | · | · | ·
O=C(Cc1c[nH]c2ncc(-c3ccsc3)cc12)NCc1cccnc1 | i | ? | -13.9%[70.6 µM] | ? | -19.1%[88.5 µM] | · | · | ·
c1ccc(Nc2ncc(-c3ccccc3)o2)cc1 | · | · | · | · | · | ? | ? | 0.785µM*
CNC(=O)c1cc(C2CC2)nc2c1c(C1CCCN1C(=O)c1ccc(F)cc1)nn2C (stereo unspecified) | · | -9.7% | · | -26.1% | · | · | · | ·
Cn1cc(C#N)cc1C(=O)N1CCCC(C)(Cc2ccc3c(c2)OCO3)C1 (stereo unspecified) | i | ? | -1.5% | ? | i | · | · | ·
O=C(NC1CN(c2ccnc3ccnn23)C1)c1ccccc1 | · | ? | · | -19.1% | 0.8% | · | · | ·
Cc1sc2cc(C(=O)NCC3CC3)[nH]c2c1CN1CCCCC1 | i | ? | -10.5% | ? | i | · | · | ·
CN(C1CCc2ccccc2C1)[S+](=O)([O-])c1cccs1 (stereo unspecified) | i | ? | 3.3%[70.6 µM] | ? | i | 12.0%[49.3 µM] | 6.4%[49.3 µM] | -9.1%[49.3 µM]
COC(=O)CNC(=O)c1cc(-c2cccc(C(F)(F)F)c2)nc2c1cnn2C | · | -22.2% | · | ? | · | · | · | ·
O=C(c1cc(-c2cccc(C(F)(F)F)c2)c2nncn2n1)N1CCC(N2CCCCC2)CC1 | · | ? | · | -27.4% | i | · | · | ·
N#Cc1ccc(C(=O)N2CCC(Cc3nc(C4CC4)n[nH]3)C2)cc1 (stereo unspecified) | · | 4.4% | · | ? | i | · | · | ·
CC(=O)NC1(C)CN(Cc2ccc(-c3ccccc3OCc3ccccc3)s2)C1 | 7.08µM* | 39.8µM* | ? | 28.2µM* | -3.9%[88.5 µM] | 12.6%[49.3 µM] | 10.5%[49.3 µM] | ?
Cc1ccc(-c2cc(C(=O)NCc3cccs3)c3cnn(C)c3n2)c(C)c1 | · | ? | · | ? | -0.9% | · | · | ·
Cc1cccc(CNC(=O)Cc2csc3ccccc23)c1 | · | · | · | · | · | 15.5% | 11.7% | -17.3%
CC1CCCN(C(=O)c2cc3ccc4cccnc4c3[nH]2)C1 (stereo unspecified) | · | · | · | · | · | 3.94µM* | 2.48µM* | 0.556µM*
O=C(NCc1ccc(C(F)(F)F)cc1)c1cc(-c2ccsc2)c2nncn2n1 | · | ? | · | ? | 3.3% | · | · | ·
Cc1cn2c(=O)cc(COC(=O)c3ccccc3F)nc2s1 | · | · | · | · | · | 11.7% | ? | ?
